Laboratory results from PubChem BioAssay.
Records with an inconclusive call do not appear. Calls of active or inactive are those of the source.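 The calls were made as follows, unless noted: active = normalized viability below 100% at a tested concentration; inactive = the rest.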

Experiments:
[1] = growth inhibition of DIPG glioma cells, dose response, cell-based, SU-DIPG-XVII, MIPE5.0, CellTiter-Glo, qHTS (AID 1347060; cut-off not given, nearly all actives have AC50 up to about 26 µM;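 also: cells exposed to compound for 48 hours before viability readout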); settings: SU-DIPG-XVII viability, CellTiter-Glo ATP luminescence
[2] = growth inhibition of DIPG glioma cells, dose response, cell-based, SU-DIPG-IV, MIPE4.0, CellTiter-Glo, qHTS (AID 1347063; cut-off not given, nearly all actives have AC50 up to about 30 µM;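 also: compound exposure lasted 48 hours before the viability readout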); settings: SU-DIPG-IV viability, CellTiter-Glo ATP luminescence
[3] = growth inhibition of DIPG glioma cells, dose response, cell-based, SU-DIPG-XIII, MIPE5.0, CellTiter-Glo, qHTS (AID 1347064; cut-off not given, nearly all actives have AC50 up to about 23 µM;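 also: cells exposed to compound for 48 hours before the viability read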); settings: SU-DIPG-XIII viability, CellTiter-Glo ATP luminescence
[4] = viability loss in pontine glioma line – cell-based, SU-DIPG-XXV, MIPE5.0, CellTiter-Glo, qHTS, dose response (AID 1347065; cut-off not given, nearly all actives have AC50 up to about 26 µM;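 also: cells exposed to compound for 48 hours before ATP readout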); settings: CellTiter-Glo ATP luminescence
[5] = SU-DIPG-VI glioma cell viability, MIPE4.0 library, CellTiter-Glo luminescence, qHTS (AID 1347066; cut-off not given, nearly all actives have AC50 up to about 30 µM;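 also: cells exposed to compound for 48 hours before readout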); settings: CellTiter-Glo ATP luminescence
[6] = SU-DIPG-XXV glioma cell viability, MIPE5.0 library, qHTS (AID 1347068; cut-off not given, nearly all actives have IC50 up to about 30 µM;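 also: cells exposed to compound for 48 hours before viability readout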)
[7] = sensitizers of A549 cells to miR-34 induction, primary screen, imaging, A549 dox-inducible miR-34, nuclei and caspase counts (AID 1347080;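 active = compounds whose cell count with miR-34 switched on is under 0.7 times the count with it off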); settings: A549 miR-34 inducible, Hoechst nuclei count, 48 h
[8] = modifiers of HSF1 nuclear foci, imaging, Selleck Cancer Library (AID 1347162; in the data active = plate-normalised HSF1 focus index below about 0.46); settings: human cells, at 10 µM; SSMD: measured here: HSF1 foci SSMD mean; cell count: measured here: cell number; plate-normalised HSF1 focus index: stronger effect = lower value
[9] = survival rescue of mitochondrial mutant cells in low glucose, primary screen, MELAS cybrids, Rieske KO mouse fibroblasts, CellTiter-Glo (AID 1508586;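 active = mean z-score across replicates of 1.96 or higher in either the MELAS or the Rieske mutant cell line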;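 also: z relative to plate mean and SD of compound and empty wells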)
[10] = ovarian cancer cell viability with rucaparib, profiling panel, oncology-focused library, rucaparib conditional (AID 1508598); settings: patient-derived ovarian cancer cells, CellTiter-Glo viability, 144 h, stronger effect = lower value

Nc1nc(Nc2ccc(S(N)(=O)=O)cc2)nn1C(=O)c1c(F)cccc1F
-1.32: z-score ([9]; Rieske KO mouse fibroblast survival, CellTiter-Glo 72 h)
inactive: outcome [5] | fold change ([7]; stronger effect = lower value, cell number ratio, induced over uninduced) 0.887 | plate-normalised HSF1 focus index [8] 0.961 | z-score ([9]; MELAS cybrid survival, CellTiter-Glo 48 h, stronger effect = higher value) -0.135
-0.763: SSMD [8]
1400: cell count ([7]; measured here: total cells with miR-34 induction, stronger effect = lower value)
6780: cell count [8]
active: AC50 [1] 6.61 µM | AC50 [2] 9.35 µM | AC50 [3] 4.68 µM | AC50 [4] 6.61 µM | IC50 [6] 10.5 µM | viability ([10]; at 0.000305 µM, OCI-C5x cells, with rucaparib 10 µM, 100% = cells with rucaparib alone) 95% | viability ([10]; at 0.000305 µM, OCI-C5x cells, without rucaparib) 99.5% | viability ([10]; at 0.000305 µM, OCI-P5x cells, with rucaparib 20 µM, 100% = cells with rucaparib alone) 89.3% | viability ([10]; at 0.000305 µM, OCI-P5x cells, without rucaparib) 84.9% | viability ([10]; at 0.00122 µM, OCI-C5x cells, with rucaparib 10 µM, 100% = cells with rucaparib alone) 96.6% | viability ([10]; at 0.00122 µM, OCI-C5x cells, without rucaparib) 96.5% | viability ([10]; at 0.00122 µM, OCI-P5x cells, with rucaparib 20 µM, 100% = cells with rucaparib alone) 91.5% | viability ([10]; at 0.00122 µM, OCI-P5x cells, without rucaparib) 86% | viability ([10]; at 0.00488 µM, OCI-C5x cells, with rucaparib 10 µM, 100% = cells with rucaparib alone) 93.6% | viability ([10]; at 0.00488 µM, OCI-C5x cells, without rucaparib) 93.3% | viability ([10]; at 0.00488 µM, OCI-P5x cells, with rucaparib 20 µM, 100% = cells with rucaparib alone) 94.7% | viability ([10]; at 0.00488 µM, OCI-P5x cells, without rucaparib) 94.4% | viability ([10]; at 0.0195 µM, OCI-C5x cells, with rucaparib 10 µM, 100% = cells with rucaparib alone) 94.9% | viability ([10]; at 0.0195 µM, OCI-C5x cells, without rucaparib) 98.4% | viability ([10]; at 0.0195 µM, OCI-P5x cells, with rucaparib 20 µM, 100% = cells with rucaparib alone) 92.3% | viability ([10]; at 0.0195 µM, OCI-P5x cells, without rucaparib) 94.6% | viability ([10]; at 0.0781 µM, OCI-C5x cells, with rucaparib 10 µM, 100% = cells with rucaparib alone) 91.7% | viability ([10]; at 0.0781 µM, OCI-C5x cells, without rucaparib) 90.6% | viability ([10]; at 0.0781 µM, OCI-P5x cells, with rucaparib 20 µM, 100% = cells with rucaparib alone) 87.9% | viability ([10]; at 0.0781 µM, OCI-P5x cells, without rucaparib) 84% | viability ([10]; at 0.313 µM, OCI-C5x cells, with rucaparib 10 µM, 100% = cells with rucaparib alone) 93.3% | viability ([10]; at 0.313 µM, OCI-C5x cells, without rucaparib) 86.1% | viability ([10]; at 0.313 µM, OCI-P5x cells, with rucaparib 20 µM, 100% = cells with rucaparib alone) 90.8% | viability ([10]; at 0.313 µM, OCI-P5x cells, without rucaparib) 87.7% | viability ([10]; at 1.25 µM, OCI-C5x cells, with rucaparib 10 µM, 100% = cells with rucaparib alone) 82.9% | viability ([10]; at 1.25 µM, OCI-C5x cells, without rucaparib) 83.9% | viability ([10]; at 1.25 µM, OCI-P5x cells, with rucaparib 20 µM, 100% = cells with rucaparib alone) 87.4% | viability ([10]; at 1.25 µM, OCI-P5x cells, without rucaparib) 69.8% | viability ([10]; at 5 µM, OCI-C5x cells, with rucaparib 10 µM, 100% = cells with rucaparib alone) 13.2% | viability ([10]; at 5 µM, OCI-C5x cells, without rucaparib) 11.5% | viability ([10]; at 5 µM, OCI-P5x cells, with rucaparib 20 µM, 100% = cells with rucaparib alone) 19.1% | viability ([10]; at 5 µM, OCI-P5x cells, without rucaparib) 13.1%
0.788: fold change ([7]; measured here: relative caspase fold change +Dox/-Dox)
1580: cell count ([7]; measured here: total cells without miR-34 induction)
